# Source: the supplement of paper PMC10849652
# Targets with a hit are over-represented here; the source holds about 8,800 in all. About 0.5% of all pairs of compound and target were hits. Unmarked numbers belong to inactive results.
# Legend:
# Test in all cases: log2 fold change, soluble protein after heating vs DMSO (PISA); higher = thermal stabilisation; K562 lysate, 10 uM; active = over 0.2 and 3.5 SD of the protein, either way, in both replicates (recomputed)
# erlotinib = compound: C#Cc1cccc(Nc2ncnc3cc(OCCOC)c(OCCOC)cc23)c1 [erlotinib]
# Procedure, shortened: (§1)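 Thermal stability, expressed as log-two fold change relative to solvent controls, is given from duplicates. Crude K562 extract in PBS pH 7.4 with 1 mM MgCl2, at 1 mg/mL protein, was treated with 10 μM compound for 30 min and heated in aliquots for 3 min across 48°C-58°C. After pooling, adjustment to 0.5% NP-40 at 4°C and centrifugation at 21,000xg for 90 min, supernatant protein was measured by TMTpro 16plex LC-MS/MS with channel sums equalised.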
# [1] = compound: C/C(=N\NC(=O)C1=CC(=CC=C1)S(=O)(=O)N2CCOCC2)/C3=C(C=CC(=C3)Cl)O
# Procedure, shortened: as §1
# [2] = compound: C1=CC(=CC=C1C2=NC3=C(N2)C=C(C=C3)C(=O)N)OC4=CC=C(C=C4)Cl
# Procedure, shortened: as §1
# [3] = compound: C1=CC2=C(C=CC(=C2)/C=C\3/C(=O)NC(=NCC4=CC=CS4)S3)N=C1
# Procedure, shortened: as §1
# [4] = compound: C1=CC2=NC=CN=C2C=C1/C=C/3\C(=O)NC(=O)S3
# Procedure, shortened: as §1
# [5] = compound: C1=CC=C(C=C1)C2=NC(=C(N2)C3=CC=NC=C3)C4=CC(=C(C=C4)Cl)O
# Procedure, shortened: as §1
# [6] = compound: C1=CC=C2C(=C1)C3=NNC4=CC=CC(=C43)C2=O
# Procedure, shortened: as §1
# [7] = compound: C1CCN(C1)C(=O)NC2=CC=CC(=C2)NC3=NC=C(C(=N3)NCCC4=CN=CN4)Br
# Procedure, shortened: as §1
# [8] = compound: C1CN(CCC1(CC2=CC=C(C=C2)Cl)N)C3=NC=NC4=C3C=CN4
# Procedure, shortened: as §1
# IRAK-1-4 Inhibitor I = compound: C1COCCN1CCN2C3=CC=CC=C3N=C2NC(=O)C4=CC(=CC=C4)[N+](=O)[O-] [IRAK-1-4 Inhibitor I]
# Procedure, shortened: as §1
# Chain of UniProt Q68D91 (Q68D91 whole entry, looked up): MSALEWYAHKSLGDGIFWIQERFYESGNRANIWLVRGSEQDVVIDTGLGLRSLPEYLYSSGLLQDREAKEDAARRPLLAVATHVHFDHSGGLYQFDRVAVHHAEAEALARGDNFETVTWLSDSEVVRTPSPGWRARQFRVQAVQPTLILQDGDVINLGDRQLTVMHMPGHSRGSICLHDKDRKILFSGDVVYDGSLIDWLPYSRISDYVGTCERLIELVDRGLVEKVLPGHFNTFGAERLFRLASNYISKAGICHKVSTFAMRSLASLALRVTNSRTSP
# Chain of UniProt Q7Z3D4 (Q7Z3D4 whole entry, looked up): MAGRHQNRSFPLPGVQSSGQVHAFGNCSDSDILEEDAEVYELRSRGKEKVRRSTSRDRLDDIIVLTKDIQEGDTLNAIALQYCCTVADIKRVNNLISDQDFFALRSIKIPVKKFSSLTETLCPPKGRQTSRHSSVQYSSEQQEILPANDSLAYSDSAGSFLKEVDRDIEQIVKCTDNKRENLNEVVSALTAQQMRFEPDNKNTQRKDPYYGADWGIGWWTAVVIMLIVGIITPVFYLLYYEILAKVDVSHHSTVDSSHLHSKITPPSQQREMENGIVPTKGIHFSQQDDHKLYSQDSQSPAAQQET
# Chain of UniProt Q9BTE3 (Q9BTE3 whole entry, looked up): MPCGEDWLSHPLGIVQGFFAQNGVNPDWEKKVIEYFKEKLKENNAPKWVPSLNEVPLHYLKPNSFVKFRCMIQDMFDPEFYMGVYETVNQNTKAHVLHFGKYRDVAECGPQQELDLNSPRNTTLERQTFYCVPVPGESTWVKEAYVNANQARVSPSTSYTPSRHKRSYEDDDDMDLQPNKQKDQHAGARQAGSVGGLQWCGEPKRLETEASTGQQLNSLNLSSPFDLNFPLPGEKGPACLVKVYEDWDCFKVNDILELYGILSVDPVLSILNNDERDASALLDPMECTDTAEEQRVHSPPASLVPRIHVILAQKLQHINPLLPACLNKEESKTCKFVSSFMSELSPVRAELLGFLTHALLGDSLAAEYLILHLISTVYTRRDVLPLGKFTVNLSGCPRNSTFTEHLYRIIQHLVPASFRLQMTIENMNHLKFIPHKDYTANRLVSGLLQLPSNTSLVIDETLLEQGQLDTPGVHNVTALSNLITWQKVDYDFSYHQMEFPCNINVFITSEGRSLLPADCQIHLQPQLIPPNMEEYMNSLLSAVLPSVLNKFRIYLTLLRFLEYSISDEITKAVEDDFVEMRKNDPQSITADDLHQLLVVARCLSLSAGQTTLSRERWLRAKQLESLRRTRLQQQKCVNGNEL
# Chain of UniProt O14733 (O14733 whole entry, looked up): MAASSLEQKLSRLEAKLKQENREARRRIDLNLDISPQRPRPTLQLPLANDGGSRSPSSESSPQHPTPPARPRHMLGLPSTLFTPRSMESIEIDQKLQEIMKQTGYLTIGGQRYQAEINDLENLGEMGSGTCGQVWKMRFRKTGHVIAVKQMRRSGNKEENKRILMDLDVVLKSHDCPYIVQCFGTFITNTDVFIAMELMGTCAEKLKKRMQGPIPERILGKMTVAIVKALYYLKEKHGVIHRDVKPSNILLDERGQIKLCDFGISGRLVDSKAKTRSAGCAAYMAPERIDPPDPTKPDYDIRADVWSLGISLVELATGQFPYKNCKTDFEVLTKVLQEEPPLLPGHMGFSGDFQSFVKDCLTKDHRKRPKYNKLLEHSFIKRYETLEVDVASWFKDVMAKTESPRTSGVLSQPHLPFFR
# Chain of UniProt Q16644 (Q16644 whole entry, looked up): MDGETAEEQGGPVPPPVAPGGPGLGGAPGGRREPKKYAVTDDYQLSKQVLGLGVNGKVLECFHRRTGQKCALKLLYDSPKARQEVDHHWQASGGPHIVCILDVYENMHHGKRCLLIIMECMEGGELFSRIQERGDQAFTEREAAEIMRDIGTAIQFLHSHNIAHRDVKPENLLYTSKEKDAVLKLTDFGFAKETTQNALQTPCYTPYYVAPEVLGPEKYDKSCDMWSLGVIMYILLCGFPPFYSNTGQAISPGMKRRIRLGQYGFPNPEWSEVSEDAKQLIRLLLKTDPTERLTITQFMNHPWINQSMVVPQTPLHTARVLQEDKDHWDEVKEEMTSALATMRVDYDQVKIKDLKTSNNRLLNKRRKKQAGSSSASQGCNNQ
# Chain of UniProt Q7Z4S6 (Q7Z4S6 whole entry, looked up): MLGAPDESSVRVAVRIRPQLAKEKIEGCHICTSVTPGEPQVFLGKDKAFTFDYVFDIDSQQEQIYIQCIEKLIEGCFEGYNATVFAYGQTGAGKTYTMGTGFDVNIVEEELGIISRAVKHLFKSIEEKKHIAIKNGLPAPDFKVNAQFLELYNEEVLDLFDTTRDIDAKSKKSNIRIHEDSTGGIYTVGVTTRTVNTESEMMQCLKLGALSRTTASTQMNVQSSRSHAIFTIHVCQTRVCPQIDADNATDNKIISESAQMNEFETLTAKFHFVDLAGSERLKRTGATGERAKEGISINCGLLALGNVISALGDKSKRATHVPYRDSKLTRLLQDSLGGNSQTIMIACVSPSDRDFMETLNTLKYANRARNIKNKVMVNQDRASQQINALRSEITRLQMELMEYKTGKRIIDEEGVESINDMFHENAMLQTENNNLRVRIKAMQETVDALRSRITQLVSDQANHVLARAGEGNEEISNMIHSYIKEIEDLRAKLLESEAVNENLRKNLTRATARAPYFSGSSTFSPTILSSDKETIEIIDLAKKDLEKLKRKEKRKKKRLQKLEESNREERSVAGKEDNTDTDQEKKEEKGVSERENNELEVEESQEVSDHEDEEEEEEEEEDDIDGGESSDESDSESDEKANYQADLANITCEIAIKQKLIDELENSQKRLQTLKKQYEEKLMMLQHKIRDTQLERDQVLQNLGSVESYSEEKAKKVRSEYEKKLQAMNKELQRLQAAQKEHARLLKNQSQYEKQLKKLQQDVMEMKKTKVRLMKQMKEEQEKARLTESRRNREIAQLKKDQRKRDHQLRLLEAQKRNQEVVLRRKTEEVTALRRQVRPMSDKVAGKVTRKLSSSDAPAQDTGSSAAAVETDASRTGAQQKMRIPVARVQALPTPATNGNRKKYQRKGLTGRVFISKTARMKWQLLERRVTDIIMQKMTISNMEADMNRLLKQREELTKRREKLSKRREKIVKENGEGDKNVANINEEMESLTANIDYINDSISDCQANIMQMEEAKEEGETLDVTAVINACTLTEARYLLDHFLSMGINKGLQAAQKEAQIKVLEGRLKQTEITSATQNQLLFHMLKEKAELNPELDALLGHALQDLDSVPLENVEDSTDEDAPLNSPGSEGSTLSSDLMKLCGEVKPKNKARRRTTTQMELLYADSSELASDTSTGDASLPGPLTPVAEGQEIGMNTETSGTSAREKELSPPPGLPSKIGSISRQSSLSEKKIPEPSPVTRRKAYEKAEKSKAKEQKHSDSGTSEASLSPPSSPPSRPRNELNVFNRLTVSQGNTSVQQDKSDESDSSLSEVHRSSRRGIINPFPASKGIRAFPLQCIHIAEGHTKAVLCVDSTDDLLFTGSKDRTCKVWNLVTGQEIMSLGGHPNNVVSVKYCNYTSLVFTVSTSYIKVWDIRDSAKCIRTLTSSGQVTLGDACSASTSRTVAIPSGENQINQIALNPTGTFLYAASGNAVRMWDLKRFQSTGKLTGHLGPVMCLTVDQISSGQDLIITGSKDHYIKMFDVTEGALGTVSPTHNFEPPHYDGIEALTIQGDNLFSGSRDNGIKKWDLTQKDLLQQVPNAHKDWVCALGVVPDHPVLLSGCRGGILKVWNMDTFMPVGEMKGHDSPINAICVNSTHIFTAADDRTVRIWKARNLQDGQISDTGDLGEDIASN
# Chain of UniProt Q9H0B6 (Q9H0B6 whole entry, looked up): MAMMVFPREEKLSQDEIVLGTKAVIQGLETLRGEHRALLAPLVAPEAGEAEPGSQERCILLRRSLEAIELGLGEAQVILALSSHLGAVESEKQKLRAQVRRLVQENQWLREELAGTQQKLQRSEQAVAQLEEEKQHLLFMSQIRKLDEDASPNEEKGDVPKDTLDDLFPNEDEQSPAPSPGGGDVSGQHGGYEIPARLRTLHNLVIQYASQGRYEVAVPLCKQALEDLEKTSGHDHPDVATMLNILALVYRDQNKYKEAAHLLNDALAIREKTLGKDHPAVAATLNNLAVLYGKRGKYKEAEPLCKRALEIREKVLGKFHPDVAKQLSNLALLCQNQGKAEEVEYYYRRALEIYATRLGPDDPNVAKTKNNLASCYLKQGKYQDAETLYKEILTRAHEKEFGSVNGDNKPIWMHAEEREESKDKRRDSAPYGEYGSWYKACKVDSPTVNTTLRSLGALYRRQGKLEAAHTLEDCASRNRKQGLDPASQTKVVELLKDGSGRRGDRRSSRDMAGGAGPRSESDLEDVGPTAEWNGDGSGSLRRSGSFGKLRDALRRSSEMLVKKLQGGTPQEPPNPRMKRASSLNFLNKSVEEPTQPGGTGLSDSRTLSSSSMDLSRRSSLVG
# Chain of UniProt O00629 (O00629 whole entry, looked up): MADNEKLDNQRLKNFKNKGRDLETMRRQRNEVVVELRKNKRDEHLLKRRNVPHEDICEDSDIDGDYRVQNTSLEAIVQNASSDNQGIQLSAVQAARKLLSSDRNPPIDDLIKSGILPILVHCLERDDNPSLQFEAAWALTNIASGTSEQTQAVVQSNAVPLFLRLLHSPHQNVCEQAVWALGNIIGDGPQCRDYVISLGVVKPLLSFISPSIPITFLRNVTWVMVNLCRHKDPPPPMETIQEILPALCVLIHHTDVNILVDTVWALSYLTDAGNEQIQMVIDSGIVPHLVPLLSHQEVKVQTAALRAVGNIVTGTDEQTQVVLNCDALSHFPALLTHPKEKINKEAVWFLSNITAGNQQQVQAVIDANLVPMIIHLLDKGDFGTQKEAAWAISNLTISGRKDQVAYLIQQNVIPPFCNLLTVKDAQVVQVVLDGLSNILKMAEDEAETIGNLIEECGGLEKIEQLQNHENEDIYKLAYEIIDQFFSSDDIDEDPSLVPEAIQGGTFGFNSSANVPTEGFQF
# Chain of UniProt P14174 (P14174 whole entry, looked up): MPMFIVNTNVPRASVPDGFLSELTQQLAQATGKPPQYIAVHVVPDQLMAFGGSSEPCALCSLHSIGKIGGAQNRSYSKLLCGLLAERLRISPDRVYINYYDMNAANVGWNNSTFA
Target,log2 fold change (erlotinib),log2 fold change [1],log2 fold change [2],log2 fold change [3],log2 fold change [4],log2 fold change [5],log2 fold change [6],log2 fold change [7],log2 fold change [8],log2 fold change (IRAK-1-4 Inhibitor I)
MGST3 (UniProt O14880),0.007,0.011,0.008,0.022,0.011,-0.021,-0.054,-0.009,-0.035,0.019
MCCC1 (UniProt Q96RQ3),0.037,-0.028,0.048,-0.052,0.025,-0.029,-0.085,-0.022,0.077,-0.008
MAP2K7 isoform 4 (UniProt O14733),-0.042,-0.034,0.037,0.091,0.241,0.044,0.586 (active),-0.106,0.078,-0.123
MAPKAPK3 (UniProt Q16644),-0.007,-0.088,0.042,0.022,-0.014,-0.01,-0.034,0.045,-0.052,-0.035
LSM8 (UniProt O95777),-0.034,0.003,-0.003,0.027,0.423 (active),-0.026,0.066,-0.008,-0.021,0.028
MAP3K4 (UniProt Q9Y6R4),0.051,-0.027,-0.026,0.011,-0.014,0.018,0.105,0.051,-0.101,-0.013
KLHL36 (UniProt Q8N4N3),-0.047,-0.001,0.06,-0.112,-0.313 (active),-0.041,0.013,-0.009,0.084,0.011
KPNA4 (UniProt O00629),-0.015,-0.037,0.046,0.022,-0.014,-0.013,-0.007,-0.045,-0.012,0.038
LSG1 (UniProt Q9H089),0.044,0.036,-0.059,-0.136,-0.021,0,-0.114,-0.031,0.103,-0.048
MCMBP (UniProt Q9BTE3),0.038,0.069,0.024,0.063,0.01,-0.017,0.001,-0.023,0.072,0
LYSMD3 (UniProt Q7Z3D4),-0.067,-0.051,0.044,0.069,0.05,0.007,-0.11,0.037,0,-0.01
MIF (UniProt P14174),0.006,0.003,-0.021,-0.045,-0.007,-0.009,0.047,-0.023,0.032,0.058
LAP3 (UniProt P28838),-0.034,0.08,0.082,-0.022,0.013,-0.026,-0.017,0.027,0.008,0.061
MPI (UniProt P34949),0.02,0.045,0.046,-0.018,-0.014,0.022,-0.02,-0.003,0.038,0.035
MAPK3 (UniProt P27361),0,0.02,0,-0.025,0.031,0.01,0.052,0.021,0.055,0.049
MBLAC2 (UniProt Q68D91),-0.052,-0.042,0.01,-0.055,0.012,0.018,0.065,0.026,-0.007,-0.027

Target,log2 fold change (erlotinib),log2 fold change [1],log2 fold change [2],log2 fold change [3],log2 fold change [4],log2 fold change [5],log2 fold change [6],log2 fold change [7],log2 fold change [8],log2 fold change (IRAK-1-4 Inhibitor I)
KRIT1 (UniProt O00522),0.071,0.061,0.043,-0.074,0.177,0.038,-0.034,-0.042,0.043,-0.073
MITD1 (UniProt Q8WV92),-0.016,0.025,-0.019,0.021,0.014,-0.072,-0.016,-0.047,-0.02,-0.033
MAP4K2 (UniProt Q12851),0.001,-0.202,-0.082,-0.195,0.05,-0.057,0.355,0.288,-0.205,-0.046
MPP1 (UniProt Q00013),0.014,0.017,-0.007,-0.008,-0.025,0.014,-0.014,0.003,0.018,-0.007
MAP2K3 isoform 3 (UniProt P46734),0.048,0.061,0.03,-0.063,0.03,-0.037,0.119,-0.006,0.129,0.03
MORF4L1 isoform 2 (UniProt Q9UBU8),0.028,0.06,0.046,-0.027,-0.032,-0.005,0.017,-0.04,-0.01,0.013
KIF21A isoform 5 (UniProt Q7Z4S6),-0.025,0.022,-0.002,0.01,-0.013,-0.016,-0.034,-0.009,0.01,-0.002
LIMS1 isoform 3 (UniProt P48059),-0.004,-0.034,0.014,0.009,-0.008,0.004,0.094,0.003,-0.017,-0.024
METTL7A (UniProt Q9H8H3),0.029,0.043,0.183,0.008,-0.041,0.048,-0.016,0.385 (active),0.06,0.036
MAP4 (UniProt P27816),0.001,-0.013,0.031,-0.003,-0.001,0.023,-0.002,-0.007,0.003,0.024
MLXIP (UniProt Q9HAP2),0.011,0.003,0.027,0.01,-0.017,0.04,-0.011,-0.025,-0.01,0.003
MARK2 (UniProt E9PC69),0.095,0.132,0.026,0.056,-0.017,0.024,-0.246,-0.18,-0.084,-0.076
KLHL12 isoform 2 (UniProt Q53G59),-0.051,0.021,0.004,0.053,0.165,-0.134,0.04,–,–,0.046
KPNA2 (UniProt P52292),0.009,0.03,-0.026,0.005,0.002,-0.003,-0.053,-0.017,0.013,-0.02
KLC2 (UniProt Q9H0B6),-0.008,0.065,0.07,0.008,-0.056,0.004,-0.061,-0.048,-0.056,-0.009
